Inconclusive results are not listed. A number with no mark means an inactive call. The source made the active and inactive calls. Calls follow the shape of the dose curve; as a rule, active = well fitted inhibition curve with a large enough effect in the signal ratio, with a control signal flat (not every such curve was filed as active); inconclusive = small, poorly fitted or top-dose-only effect, or effect the other way, or a change in a side signal; inactive = flat fitted curve, though single readings scatter; the % refers to the signal ratio.

Sequence of Peroxisome proliferator-activated receptor gamma (Homo sapiens) (P37231 whole entry, looked up): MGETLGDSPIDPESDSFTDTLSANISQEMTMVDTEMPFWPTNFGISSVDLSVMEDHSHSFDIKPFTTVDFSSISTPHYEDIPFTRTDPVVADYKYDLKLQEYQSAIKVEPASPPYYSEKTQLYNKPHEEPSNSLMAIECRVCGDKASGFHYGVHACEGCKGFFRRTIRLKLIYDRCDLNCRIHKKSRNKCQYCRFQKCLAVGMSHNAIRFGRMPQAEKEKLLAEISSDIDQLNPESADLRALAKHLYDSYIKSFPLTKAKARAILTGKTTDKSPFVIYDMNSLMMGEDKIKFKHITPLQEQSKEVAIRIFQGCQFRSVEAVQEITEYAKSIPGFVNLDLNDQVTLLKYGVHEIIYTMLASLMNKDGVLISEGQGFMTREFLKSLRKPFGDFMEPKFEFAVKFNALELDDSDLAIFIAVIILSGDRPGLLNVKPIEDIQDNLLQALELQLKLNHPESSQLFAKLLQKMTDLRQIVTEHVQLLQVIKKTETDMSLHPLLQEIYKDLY

This assay addresses Peroxisome proliferator-activated receptor gamma (Homo sapiens) (UniProt P37231). The assay can be described thus: qHTS assay for small molecule antagonists of peroxisome proliferator-activated receptor gamma signaling (AID 588537). To be noted: HEK293 PPARg-UAS-bla, beta-lactamase ratio, antagonist mode; series mostly up to 76.8 µM; activity, negative = inhibition: at the top concentration. An excerpt:
NIH Chemical Genomics Center [NCGC]
U.S. Environmental Protection Agency [EPA]
National Institutes of Environmental Health Sciences [NIEHS]
National Toxicology Program [NTP]
The Peroxisome proliferator-activated receptors (PPARs) are lipid-activated transcription factors of the nuclear receptor superfamily with three distinct subtypes namely PPAR alpha, PPAR delta (also called PPAR beta) and PPAR gamma. All these subtypes heterodimerizes with Retinoid X receptor (RXR) and these heterodimers regulate transcription of various genes. PPAR-gamma (glitazone receptor) ligands have been used in the treatment of type 2 diabetes and dyslipidaemia. It is involved in the regulation of glucose and lipid metabolism. PPAR-gamma activates certain genes like Paraoxonase 1 which is responsible for hydrolyzing organophosphates. PPAR-gamma ligands may also be therapeutically important in the treatment of coronary artery disease, obesity and cancer and atherosclerosis.
NCGC Assay Protocol Summary
Using a beta-lactamase reporter-gene under control of Peroxisome Proliferator-Activated-gamma (PPAR-gamma) response element, a cell-based assay [GeneBLAzer PPAR-gamma-UAS-bla assay developed by Invitrogen] was used to measure PPAR-gamma ligands signaling. GeneBLAzer PPAR-gamma-UAS-bla-HEK293 cells were used with assay medium containing 1% charcoal/dextran treated FBS. The assay was performed in clear bottom black Greiner 1536-well plates. Library compounds were measured for their ability to inhibit the reporter gene activity. Compounds were screened in a titration series in 1536-well format. The fluorescence intensity (405 nm excitation, 460/530 nm emission) was measured using an EnVision plate reader. Data was normalized relative to Rosiglitazone control (50 nM, 100%), and DMSO only wells (basal, 0%). Concentration-response titration points for each compound were fitted to the Hill equation yielding concentrations of half-maximal inhibition (IC50) and maximal response (efficacy) values.
qHTS protocol for PPAR-gamma beta-lactamase assay in antagonist mode
[Step] [Parameter] [Value] [Description]
1. Reagent; 5 uL; 3000 cells/well
2. Incubation; 37 C for 6-6.5 hrs
4. Controls (GW9662, PPAR-gamma antagonist); 23 nL,
5. Agonist (Stimulator); 1uL; Rosiglitazone at 50 nM (final) concentration
6. Incubation; 37 C for 16 hrs
7. Detection reagent; 1 uL of CCF4-dye
8. Incubation; RT for 2 hrs
9. Detection; Fluorescence; Envision plate reader
Take `CC[C@H]1OC(=O)[C@H](C)[C@@H](O[C@H]2C[C@@](C)(OC)[C@@H](O)[C@H](C)O2)[C@H](C)[C@@H](O[C@@H]2O[C@H](C)C[C@H](N(C)C)[C@H]2O)[C@](C)(O)C[C@@H](C)CN(C)[C@H](C)[C@@H](O)[C@]1(C)O`: the “activity, negative = inhibition” value was -22%. The same measure, in the same setting: the value for `Oc1cccc(O)c1O` was -5.57%. Same read-out and setting: for `C=CC(C)(O)CC/C=C(\C)CCC=C(C)C` (stereo unspecified) the value was 0.743%.

With `NC(N)=O`, the “activity, negative = inhibition” value is -10.6%.

Take `Cc1ccc(S(=O)(=O)NCl)cc1`: the “activity, negative = inhibition” value is 11.2%. Consider `OCCOCCOCCO`, for which the outcome was inactive.

`CC1=CCC2CC1C2(C)C` (stereo unspecified): the “activity, negative = inhibition” value was 0.838%.

Consider `OC[C@H]1O[C@@](CO)(O[C@H]2O[C@H](CO)[C@@H](O)[C@H](O)[C@H]2O)[C@@H](O)[C@@H]1O`, for which the “activity, negative = inhibition” value is 2.96%. Still for that read-out and setting: for `CC(C)CCCCCCc1ccc(O)cc1` the value was 9.71%; for `CC(C)CCC[C@@H](C)[C@H]1CC[C@H]2[C@@H]3CC=C4C[C@@H](O)CC[C@]4(C)[C@H]3CC[C@]12C`, 11.3%; for `O.O.O.O.O.O.O.O=S(=O)([O-])[O-].[Co+2]`, 3.03%. Same read-out and setting: for `CC(C)(C)CC(C)(C)c1ccc(OCCO)cc1` the value was 1.31%; for `CC1=CC(=O)NS(=O)(=O)O1`, -1.03%. For the compound `NCCN`, the “activity, negative = inhibition” value is 4.58%. The same measure, in the same setting: the value for `O=C(OCc1ccccc1)c1ccc(O)cc1` was -15.7%; that for `O=P(O)(O)O` was 9.76%. With `NCCO/C=C/[C@H](N)C(=O)O`, the “activity, negative = inhibition” value was -1.67%. The same measure, in the same setting: the value for `C[Si](C)(C)O[Si](C)(C)C` was 7.02%; that for `Nc1ccc(N=Nc2ccccc2)c(N)n1` was -30.7%. As to `OC[C@H]1O[C@@H]2O[C@H]3[C@H](O)[C@@H](O)[C@@H](O[C@H]4[C@H](O)[C@@H](O)[C@@H](O[C@H]5[C@H](O)[C@@H](O)[C@@H](O[C@H]6[C@H](O)[C@@H](O)[C@@H](O[C@H]7[C@H](O)[C@@H](O)[C@@H](O[C@H]1[C@H](O)[C@H]2O)O[C@@H]7CO)O[C@@H]6CO)O[C@@H]5CO)O[C@@H]4CO)O[C@@H]3CO`, the “activity, negative = inhibition” value was 7.43%. On the same count and under the same terms, for `OB(O)O` the value was -1.19%; for `Nc1ncnc2c1ncn2[C@H]1CC[C@@H](CO)O1`, 5.41%. For the compound `CCCCO`, the result was inactive. As for `N[C@@H](Cc1cc(I)c(Oc2ccc(O)c(I)c2)c(I)c1)C(=O)O`, the “activity, negative = inhibition” value is -5.11%. On to `c1ccc2ccccc2c1`, for which the outcome was inactive. With `OCc1ccccc1`, the “activity, negative = inhibition” value was -4.89%. The same measure, in the same setting: for `CCCCCCCCCCCCCCCCCC(=O)OC[C@@H](O)[C@H]1OC[C@H](O)[C@H]1O` the value was 5.61%. Still for that read-out and setting: the value for `CC(C)[C@@H]1CC[C@@H](C)C[C@H]1O` was 8.96%. Turning to `OCC(O)CO`, the “activity, negative = inhibition” value was -1.37%. Same read-out and setting: the value for `CO[C@@H]1[C@H](OC(=O)/C=C/C=C/C=C/C=C/C(=O)O)CC[C@]2(CO2)[C@H]1[C@@]1(C)O[C@@H]1CC=C(C)C` was -1.85%; that for `Cc1ncc[nH]1` was 12.3%.

The values are drawn from PubChem BioAssay (NCATS).
